This is an account of results in PubChem BioAssay.

A number with no mark means an inactive call. The rule behind the calls is not given here.

In this assay the target is Pantothenate synthetase (Mycobacterium tuberculosis (strain ATCC 25618 / H37Rv)) (UniProt P9WIL5). The assay is described as follows: Recombinant Mtb pantothenate synthetase (PanC) inhibitors, coupled enzyme, confirmatory (AID 375).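 Note: 0% = full reaction with vehicle and 100% = no enzyme background.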 Conditions: coupled enzyme assay; at 10 µM, stronger effect = higher value.
Sequence of Pantothenate synthetase (Mycobacterium tuberculosis (strain ATCC 25618 / H37Rv)) (P9WIL5 whole entry, looked up): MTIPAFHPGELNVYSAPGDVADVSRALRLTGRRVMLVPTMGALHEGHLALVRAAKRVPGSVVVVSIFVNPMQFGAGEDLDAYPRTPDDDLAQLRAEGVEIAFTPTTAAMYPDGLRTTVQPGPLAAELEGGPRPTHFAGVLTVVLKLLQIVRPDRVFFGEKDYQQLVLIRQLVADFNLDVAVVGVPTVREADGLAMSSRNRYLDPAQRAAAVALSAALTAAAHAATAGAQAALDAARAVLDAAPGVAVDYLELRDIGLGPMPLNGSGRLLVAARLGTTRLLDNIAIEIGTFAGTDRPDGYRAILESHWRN
In the case of `NC(=O)C(Cc1ccccc1)NS(=O)(=O)c1ccc(N2CCCC2=O)cc1` (stereo not drawn), the inhibition is 0%.

As to `FC(F)Sc1nnc(-c2cccs2)n1-c1ccccc1`, the inhibition was 0%.

`CN(C)C(=O)CSc1nnc([C@H](Cc2c[nH]c3ccccc23)NC(=O)OC(C)(C)C)o1`: the inhibition is 13%.

For the molecule `Cc1cc(C(=O)Nc2ccccc2C#N)n(-c2ccccc2)n1`, the inhibition was 0%.

As to `Cn1cnnc1Sc1nc2c(c(=O)n(C)c(=O)n2C)n1Cc1ccccc1Cl`, the inhibition is 0%.

As for `O=C(CN(C(=O)CCNC(=O)c1ccco1)c1ccccc1)NC1CCCC1`, the inhibition was 2%.

Regarding `Cc1cc(NC(=O)c2ccccc2)ncc1NC(=O)c1ccco1`, the inhibition is 0%.

For `COc1ccc(C)cc1NC(=O)CN1CCN(S(=O)(=O)c2ccc(Cl)cc2)CC1`, the inhibition is 0%.

As to `O=C(Cn1ncc2c1-c1ccccc1OC2)N1CCc2ccccc21`, the inhibition was 0%.

Regarding `Cc1nc(N2CCC(C)CC2)c2c(C)c(C(=O)O)sc2n1`, the inhibition is 0%.

As to `CC(C)n1c(CN2CCN(C)CC2)nc2c1c(=O)n(C)c(=O)n2C`, the inhibition was 0%.

For the molecule `Cc1cccn2c(=O)c3cc(C(=O)NC4CCCC4)c(=N)n(C4CCCC4)c3nc12`, the inhibition is 0%.

For the molecule `Cc1ccc(-c2cc3nc4c(c(=O)n3[nH]2)CCCC4)cc1`, the inhibition is 6%.

Turning to `CSc1ccc(Cn2nnc(C(=O)NCc3ccccc3)c2N)cc1`, the inhibition is 0%.

As to `O=C(c1ccco1)N1CCN(C(=O)c2sccc2-c2ccccc2)CC1`, the inhibition was 0%.

On to `CSc1nc(C)cc(OCC(=O)N2CCOCC2)n1`, for which the inhibition was 0%.

Consider `COc1ccccc1NC(=O)CSc1nnc(-c2ccncc2)n1CC1CCCO1` (stereo not drawn), for which the inhibition is 0%.

Turning to `CN1CCCc2cc(C#N)c(=O)[nH]c21`, the inhibition was 5%.

Take `Cc1cc(C)cc(NC(=O)CSc2nnc(Cc3cccn3C)n2-c2ccc(F)cc2)c1`: the inhibition is 6%.

Regarding `Cc1nc(-c2cnn(-c3ccccc3)c2)c2cc(C)oc2n1`, the inhibition is 2%.

For `COc1ccc(NS(=O)(=O)c2coc(C(N)=O)c2)cc1Cl`, the inhibition is 0%.

Regarding `Cc1ccc(NC(=O)CC2Nc3ccccc3NC2=O)cc1Cl` (stereo not drawn), the inhibition was 0%.

For the molecule `CCOC(=O)c1ccc(-n2c(=O)[nH]c3ccccc3c2=O)cc1`, the inhibition is 2%.

For orientation: inhibition means the share of the control response that was lost under treatment.
